Data published in the supplement of paper PMC11482750.
± gives the standard deviation of the averaged measurements.

Legend:
Assay in all cases: control-subtracted net OSN firing rate; higher = stronger neuronal activation
Settings in all cases: odorant dilution (vol/vol): 1/100
phenethyl acetate = compound: CC(=O)OCCc1ccccc1 [phenethyl acetate]
How it was run: (§1)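 Fed female flies 1–5 days old, Scaptomyza species or D. melanogaster wild-type, mutant or at1 empty-neuron lines expressing Or42a homologs, were used for single sensillum recordings from palp or antennal olfactory sensory neurons. Each odorant, at 1:100 vol/vol in mineral oil or dimethyl sulfoxide with 20 μl applied to filter paper, was given as a 1 s pulse into a 16 ml/min filtered air stream. Spike counts over 0.5 s from 0.2 s after onset were background-subtracted, doubled and solvent-corrected, then averaged across replicates.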

fenchone = compound: CC12CCC(C1)C(C)(C)C2=O [fenchone]
How it was run: as §1

2-hexanol = compound: CCCCC(C)O [2-hexanol]
How it was run: as §1

4-ethylguaiacol = compound: CCc1ccc(O)c(OC)c1 [4-ethylguaiacol]
How it was run: as §1

methyl salicylate = compound: COC(=O)c1ccccc1O [methyl salicylate]
How it was run: as §1

guaiacol = compound: COc1ccccc1O [guaiacol]
How it was run: as §1

phenethyl alcohol = compound: OCCc1ccccc1 [phenethyl alcohol]
How it was run: as §1

Row | Target | control-subtracted net OSN firing rate (phenethyl acetate) | control-subtracted net OSN firing rate (fenchone) | control-subtracted net OSN firing rate (2-hexanol) | control-subtracted net OSN firing rate (4-ethylguaiacol) | control-subtracted net OSN firing rate (methyl salicylate) | control-subtracted net OSN firing rate (guaiacol) | control-subtracted net OSN firing rate (phenethyl alcohol)
1 | Canton-S (D. melanogaster) pb2b | -3.43 ± 6.8 spikes/s | -6.86 ± 10 spikes/s | -2.57 ± 8.5 spikes/s | -1.43 ± 7.1 spikes/s | 10.6 ± 10 spikes/s | 145 ± 52 spikes/s | 1.14 ± 10 spikes/s
2 | S. flava pb3b-like | 2.67 ± 5 spikes/s | 0 ± 5.4 spikes/s | -1 ± 27 spikes/s | 14.7 ± 34 spikes/s | 7.67 ± 26 spikes/s | 8.33 ± 15 spikes/s | 2.67 ± 6.8 spikes/s
3 | S. pallida pb3b-like | -18.7 ± 18 spikes/s | -17 ± 12 spikes/s | -5.67 ± 12 spikes/s | -9.33 ± 13 spikes/s | 14.7 ± 24 spikes/s | -12.7 ± 18 spikes/s | -9.33 ± 19 spikes/s
4 | S. flava pb1b-like | -3.67 ± 9.3 spikes/s | 2 ± 13 spikes/s | -26.7 ± 21 spikes/s | 97 ± 18 spikes/s | -5.33 ± 20 spikes/s | 9.67 ± 7.5 spikes/s | -6 ± 20 spikes/s
5 | S. flava pb3a-like | 160 ± 17 spikes/s | -2.67 ± 5.6 spikes/s | 6 ± 10 spikes/s | -3.33 ± 9.6 spikes/s | 5.67 ± 12 spikes/s | -5.33 ± 6.2 spikes/s | -3.33 ± 6.8 spikes/s
6 | S. flava pb2a-like | 3 ± 11 spikes/s | 213 ± 48 spikes/s | 5.67 ± 11 spikes/s | 1.67 ± 6.6 spikes/s | 3 ± 8.7 spikes/s | 0 ± 13 spikes/s | 1.33 ± 4.7 spikes/s
7 | S. montana pb2b-like | -2.33 ± 4.8 spikes/s | -7.33 ± 4.5 spikes/s | 16.7 ± 14 spikes/s | 16 ± 12 spikes/s | 106 ± 35 spikes/s | 107 ± 49 spikes/s | 18.3 ± 17 spikes/s
8 | S. pallida pb2b-like | -0.333 ± 8.7 spikes/s | -3.33 ± 8.8 spikes/s | 27 ± 9.9 spikes/s | 24 ± 19 spikes/s | 72 ± 19 spikes/s | 75.7 ± 20 spikes/s | 15 ± 11 spikes/s
9 | S. montana pb3b-like | -2.67 ± 9.3 spikes/s | -1 ± 4.7 spikes/s | 4 ± 7.7 spikes/s | -3.67 ± 9.5 spikes/s | 2.33 ± 11 spikes/s | -1.67 ± 5.4 spikes/s | -3.67 ± 8.9 spikes/s
10 | Canton-S (D. melanogaster) pb1a | 7.11 ± 7.8 spikes/s | 0 ± 8.1 spikes/s | 68.7 ± 32 spikes/s | 1.78 ± 9.1 spikes/s | 6.22 ± 13 spikes/s | 5.33 ± 8.1 spikes/s | 4 ± 8.7 spikes/s
11 | Canton-S (D. melanogaster) pb3a | 0 ± 9.4 spikes/s | -2.83 ± 8.3 spikes/s | 15.8 ± 18 spikes/s | 7.5 ± 8.4 spikes/s | 6.33 ± 7.3 spikes/s | 2.33 ± 8.2 spikes/s | 7.67 ± 9.3 spikes/s
12 | S. hsui pb2b-like | 3 ± 4.9 spikes/s | 0.667 ± 7.2 spikes/s | 20 ± 18 spikes/s | 1.67 ± 2.9 spikes/s | 103 ± 43 spikes/s | 111 ± 23 spikes/s | 17.3 ± 21 spikes/s
13 | S. pallida pb1a-like | 26.7 ± 30 spikes/s | -3.67 ± 8.8 spikes/s | 88.3 ± 13 spikes/s | 0.667 ± 8.8 spikes/s | 15.3 ± 34 spikes/s | 42 ± 22 spikes/s | 23 ± 38 spikes/s
14 | Canton-S (D. melanogaster) pb1b | -2 ± 8.4 spikes/s | 1.33 ± 9.9 spikes/s | -6.67 ± 6.2 spikes/s | 110 ± 36 spikes/s | -3.78 ± 12 spikes/s | 38 ± 29 spikes/s | 4.67 ± 5.4 spikes/s
15 | S. montana pb1a-like | 6.33 ± 9.6 spikes/s | 0 ± 12 spikes/s | 123 ± 17 spikes/s | -0.333 ± 2.9 spikes/s | 5.67 ± 11 spikes/s | 26.3 ± 13 spikes/s | 82.7 ± 34 spikes/s
16 | S. pallida pb3a-like | -17.3 ± 8.2 spikes/s | -13 ± 14 spikes/s | 94.3 ± 19 spikes/s | -8 ± 7.3 spikes/s | 6.33 ± 15 spikes/s | -11.7 ± 15 spikes/s | -15.7 ± 12 spikes/s
17 | S. hsui pb1b-like | 1 ± 7 spikes/s | -3.67 ± 6.1 spikes/s | -11.7 ± 9.8 spikes/s | 111 ± 24 spikes/s | -4.67 ± 8.6 spikes/s | 78 ± 26 spikes/s | -11 ± 8.7 spikes/s
18 | Canton-S (D. melanogaster) pb2a | 0.286 ± 4.5 spikes/s | 166 ± 26 spikes/s | 3.43 ± 4.9 spikes/s | 4.86 ± 4.6 spikes/s | 3.43 ± 3.4 spikes/s | 6.86 ± 8.1 spikes/s | 6.29 ± 5.3 spikes/s
19 | S. montana pb2a-like | 1 ± 6.5 spikes/s | 177 ± 36 spikes/s | 5.67 ± 14 spikes/s | 1.67 ± 7.7 spikes/s | 6 ± 6.3 spikes/s | 6 ± 6.6 spikes/s | 7.67 ± 14 spikes/s
20 | S. hsui pb2a-like | 1 ± 7.1 spikes/s | 140 ± 16 spikes/s | 6 ± 8 spikes/s | 3.33 ± 7.3 spikes/s | 6.33 ± 3.2 spikes/s | 8 ± 7.5 spikes/s | 3.67 ± 9.2 spikes/s
21 | S. montana pb3a-like | 97 ± 35 spikes/s | -2.33 ± 6.9 spikes/s | 5.67 ± 13 spikes/s | -8.67 ± 17 spikes/s | 3.33 ± 9.9 spikes/s | -4.33 ± 12 spikes/s | -3.33 ± 15 spikes/s
22 | S. hsui pb1a-like | 13.3 ± 16 spikes/s | -0.333 ± 6.4 spikes/s | 96 ± 27 spikes/s | 13.7 ± 5.3 spikes/s | 14.7 ± 17 spikes/s | 16 ± 8.3 spikes/s | 29.7 ± 22 spikes/s
23 | S. hsui pb3a-like | -5.67 ± 12 spikes/s | -7 ± 11 spikes/s | 145 ± 27 spikes/s | -3.33 ± 10 spikes/s | 8 ± 8.1 spikes/s | -5.33 ± 14 spikes/s | -0.333 ± 7.4 spikes/s
24 | S. flava pb2b-like | 4.33 ± 11 spikes/s | -3.67 ± 6.9 spikes/s | 11.7 ± 17 spikes/s | 15 ± 14 spikes/s | 111 ± 28 spikes/s | 121 ± 31 spikes/s | 10 ± 17 spikes/s
25 | S. pallida pb2a-like | 5 ± 5.3 spikes/s | 137 ± 13 spikes/s | 5.67 ± 6.6 spikes/s | 5.33 ± 4.8 spikes/s | 6.33 ± 3.9 spikes/s | 6.67 ± 4.8 spikes/s | 9.67 ± 8.8 spikes/s
26 | S. flava pb1a-like | 7.33 ± 6.5 spikes/s | 1.33 ± 6.5 spikes/s | 111 ± 28 spikes/s | -5 ± 7.8 spikes/s | 6.67 ± 15 spikes/s | 4 ± 10 spikes/s | 82.7 ± 46 spikes/s
27 | S. montana pb1b-like | 5 ± 7.6 spikes/s | 2.33 ± 18 spikes/s | -16.3 ± 10 spikes/s | 109 ± 14 spikes/s | 7.67 ± 11 spikes/s | 24.7 ± 14 spikes/s | -7 ± 20 spikes/s
28 | S. pallida pb1b-like | -5.67 ± 17 spikes/s | -4.33 ± 7 spikes/s | -9 ± 8.8 spikes/s | 90 ± 36 spikes/s | 1.33 ± 16 spikes/s | 8.67 ± 28 spikes/s | 0.667 ± 14 spikes/s
29 | Canton-S (D. melanogaster) pb3b | 153 ± 48 spikes/s | -2.83 ± 8.6 spikes/s | 1.5 ± 8.7 spikes/s | 0 ± 8.9 spikes/s | 0.833 ± 6.5 spikes/s | -2.5 ± 6.4 spikes/s | 1.33 ± 8.5 spikes/s
30 | S. hsui pb3b-like | -7 ± 2.1 spikes/s | -2.67 ± 6.5 spikes/s | -6.67 ± 6.8 spikes/s | -5.67 ± 2.9 spikes/s | 1.33 ± 5.8 spikes/s | -2.33 ± 4.5 spikes/s | -2.67 ± 5 spikes/s
